Targets with the largest changes are over-represented here; the source holds about 21,000 in all.
Compound: CC1Cc2ccccc2N1C(=O)C1CCCN(C1)C(=O)CCl (mixture of isomers) [TRIM25 ligand 11 (diastereomer mixture)]
Experiment: probe-labelled cysteine peptide fold change vs DMSO (competition) (log2 fold change); higher = less target engagement (more negative = stronger competition)
Conditions: THP-1, incubation time: 4 h
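Also: competitive chemoproteomic profiling in live THP-1 cells with an iodoacetamide desthiobiotin (IA-DTB) probe, comparing probe-labelled peptide intensities in compound-treated cells against DMSO-treated controls.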

UniProt Q0VDF9, sequence (Q0VDF9 whole entry, looked up): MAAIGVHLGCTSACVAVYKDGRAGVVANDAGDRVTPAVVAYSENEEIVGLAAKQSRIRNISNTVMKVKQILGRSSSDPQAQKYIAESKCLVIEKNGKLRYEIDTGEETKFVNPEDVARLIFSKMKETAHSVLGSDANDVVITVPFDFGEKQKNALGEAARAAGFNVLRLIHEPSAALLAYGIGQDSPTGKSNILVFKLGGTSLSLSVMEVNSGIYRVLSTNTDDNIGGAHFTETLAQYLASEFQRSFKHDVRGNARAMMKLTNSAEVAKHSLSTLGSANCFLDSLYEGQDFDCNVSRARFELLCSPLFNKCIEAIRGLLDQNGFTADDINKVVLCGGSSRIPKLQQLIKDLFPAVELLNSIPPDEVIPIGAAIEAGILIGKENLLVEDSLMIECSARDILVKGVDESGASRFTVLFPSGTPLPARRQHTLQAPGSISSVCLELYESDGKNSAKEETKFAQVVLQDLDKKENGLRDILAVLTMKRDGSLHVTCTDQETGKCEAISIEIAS
UniProt P52789, sequence (P52789 whole entry, looked up): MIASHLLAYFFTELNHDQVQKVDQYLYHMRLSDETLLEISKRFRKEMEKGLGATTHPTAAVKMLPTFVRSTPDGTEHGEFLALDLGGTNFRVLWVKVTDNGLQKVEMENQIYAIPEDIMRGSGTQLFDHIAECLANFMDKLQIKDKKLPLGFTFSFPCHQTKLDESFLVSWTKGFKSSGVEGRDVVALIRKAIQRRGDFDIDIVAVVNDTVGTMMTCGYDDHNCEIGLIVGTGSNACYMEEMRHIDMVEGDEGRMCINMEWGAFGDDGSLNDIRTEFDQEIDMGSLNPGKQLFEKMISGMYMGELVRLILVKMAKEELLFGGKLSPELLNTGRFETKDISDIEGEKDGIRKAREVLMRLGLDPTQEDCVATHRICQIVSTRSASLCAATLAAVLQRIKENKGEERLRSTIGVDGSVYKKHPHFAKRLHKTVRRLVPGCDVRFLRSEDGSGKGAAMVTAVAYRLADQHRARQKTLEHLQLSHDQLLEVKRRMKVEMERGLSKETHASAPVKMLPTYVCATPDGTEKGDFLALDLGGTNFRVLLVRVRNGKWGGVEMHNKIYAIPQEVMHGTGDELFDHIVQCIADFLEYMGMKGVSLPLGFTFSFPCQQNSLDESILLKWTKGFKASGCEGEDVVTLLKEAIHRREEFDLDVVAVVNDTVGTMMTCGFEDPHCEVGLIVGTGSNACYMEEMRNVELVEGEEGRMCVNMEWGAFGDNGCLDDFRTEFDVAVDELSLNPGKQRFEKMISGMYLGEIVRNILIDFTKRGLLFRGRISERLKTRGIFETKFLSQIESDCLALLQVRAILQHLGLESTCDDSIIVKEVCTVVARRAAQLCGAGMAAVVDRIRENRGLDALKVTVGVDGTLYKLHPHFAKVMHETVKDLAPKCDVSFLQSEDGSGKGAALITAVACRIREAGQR
UniProt P50440, sequence (P50440 whole entry, looked up): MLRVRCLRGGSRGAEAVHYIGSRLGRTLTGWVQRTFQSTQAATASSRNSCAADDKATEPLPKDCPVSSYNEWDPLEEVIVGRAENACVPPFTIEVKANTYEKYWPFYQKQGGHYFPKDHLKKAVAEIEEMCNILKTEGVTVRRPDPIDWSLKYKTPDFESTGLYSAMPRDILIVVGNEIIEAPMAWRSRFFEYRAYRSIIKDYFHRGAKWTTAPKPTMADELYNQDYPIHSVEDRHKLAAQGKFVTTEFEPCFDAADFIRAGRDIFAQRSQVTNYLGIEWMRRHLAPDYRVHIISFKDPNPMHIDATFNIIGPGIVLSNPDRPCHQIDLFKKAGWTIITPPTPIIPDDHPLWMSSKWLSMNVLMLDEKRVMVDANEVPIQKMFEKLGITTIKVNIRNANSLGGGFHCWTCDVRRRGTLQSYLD
UniProt P48506, sequence (P48506 whole entry, looked up): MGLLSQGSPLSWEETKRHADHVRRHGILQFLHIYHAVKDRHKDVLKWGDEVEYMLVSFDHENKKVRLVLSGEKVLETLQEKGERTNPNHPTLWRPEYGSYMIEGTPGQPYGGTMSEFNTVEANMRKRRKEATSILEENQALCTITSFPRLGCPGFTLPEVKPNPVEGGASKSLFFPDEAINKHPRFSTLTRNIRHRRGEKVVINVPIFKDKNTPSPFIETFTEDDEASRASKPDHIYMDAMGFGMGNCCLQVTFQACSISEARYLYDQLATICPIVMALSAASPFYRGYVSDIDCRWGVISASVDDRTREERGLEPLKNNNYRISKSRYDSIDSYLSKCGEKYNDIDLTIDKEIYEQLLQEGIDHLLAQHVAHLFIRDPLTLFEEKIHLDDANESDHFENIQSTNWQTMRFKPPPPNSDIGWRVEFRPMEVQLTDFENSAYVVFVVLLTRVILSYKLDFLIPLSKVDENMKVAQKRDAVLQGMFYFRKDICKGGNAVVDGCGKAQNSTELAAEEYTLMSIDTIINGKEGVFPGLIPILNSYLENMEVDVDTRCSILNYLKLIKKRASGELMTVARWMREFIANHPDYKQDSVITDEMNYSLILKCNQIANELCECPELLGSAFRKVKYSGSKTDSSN
UniProt P50395, sequence (P50395 whole entry, looked up): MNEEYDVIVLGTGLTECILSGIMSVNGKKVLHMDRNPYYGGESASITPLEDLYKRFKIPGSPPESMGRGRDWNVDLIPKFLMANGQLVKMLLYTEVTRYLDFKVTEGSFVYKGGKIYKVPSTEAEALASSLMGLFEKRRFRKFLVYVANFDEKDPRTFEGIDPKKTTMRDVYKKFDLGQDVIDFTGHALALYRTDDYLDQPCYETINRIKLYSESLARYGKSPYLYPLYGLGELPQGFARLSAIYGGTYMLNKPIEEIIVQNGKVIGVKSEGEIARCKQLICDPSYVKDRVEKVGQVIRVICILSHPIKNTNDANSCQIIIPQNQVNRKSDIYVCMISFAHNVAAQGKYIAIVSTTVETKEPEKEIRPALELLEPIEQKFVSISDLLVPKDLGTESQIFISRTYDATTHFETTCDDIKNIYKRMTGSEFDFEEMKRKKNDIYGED
UniProt Q8TD30, sequence (Q8TD30 whole entry, looked up): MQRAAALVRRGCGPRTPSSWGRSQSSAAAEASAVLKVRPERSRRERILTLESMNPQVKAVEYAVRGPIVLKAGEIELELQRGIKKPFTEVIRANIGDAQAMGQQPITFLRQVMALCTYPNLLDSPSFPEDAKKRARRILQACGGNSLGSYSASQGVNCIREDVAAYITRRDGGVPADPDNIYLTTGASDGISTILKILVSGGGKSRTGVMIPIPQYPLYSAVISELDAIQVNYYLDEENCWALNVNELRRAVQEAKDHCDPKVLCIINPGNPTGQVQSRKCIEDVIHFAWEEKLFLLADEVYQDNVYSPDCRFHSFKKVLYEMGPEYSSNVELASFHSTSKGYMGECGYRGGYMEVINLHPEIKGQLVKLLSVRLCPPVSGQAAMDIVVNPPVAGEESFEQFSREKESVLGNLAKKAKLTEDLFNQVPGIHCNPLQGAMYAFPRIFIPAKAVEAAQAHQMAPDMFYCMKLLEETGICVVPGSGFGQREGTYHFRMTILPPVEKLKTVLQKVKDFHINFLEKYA
UniProt P50148, sequence (P50148 whole entry, looked up): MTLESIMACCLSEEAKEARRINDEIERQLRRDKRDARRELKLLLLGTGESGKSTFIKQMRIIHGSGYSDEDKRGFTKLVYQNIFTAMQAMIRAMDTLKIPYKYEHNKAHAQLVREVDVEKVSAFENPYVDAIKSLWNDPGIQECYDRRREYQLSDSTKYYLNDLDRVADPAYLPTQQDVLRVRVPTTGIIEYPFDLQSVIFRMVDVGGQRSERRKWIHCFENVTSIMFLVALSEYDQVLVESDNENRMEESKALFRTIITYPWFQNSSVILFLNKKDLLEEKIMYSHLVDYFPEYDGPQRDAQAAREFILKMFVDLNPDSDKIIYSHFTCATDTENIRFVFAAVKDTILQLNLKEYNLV
UniProt P57678, sequence (P57678 whole entry, looked up): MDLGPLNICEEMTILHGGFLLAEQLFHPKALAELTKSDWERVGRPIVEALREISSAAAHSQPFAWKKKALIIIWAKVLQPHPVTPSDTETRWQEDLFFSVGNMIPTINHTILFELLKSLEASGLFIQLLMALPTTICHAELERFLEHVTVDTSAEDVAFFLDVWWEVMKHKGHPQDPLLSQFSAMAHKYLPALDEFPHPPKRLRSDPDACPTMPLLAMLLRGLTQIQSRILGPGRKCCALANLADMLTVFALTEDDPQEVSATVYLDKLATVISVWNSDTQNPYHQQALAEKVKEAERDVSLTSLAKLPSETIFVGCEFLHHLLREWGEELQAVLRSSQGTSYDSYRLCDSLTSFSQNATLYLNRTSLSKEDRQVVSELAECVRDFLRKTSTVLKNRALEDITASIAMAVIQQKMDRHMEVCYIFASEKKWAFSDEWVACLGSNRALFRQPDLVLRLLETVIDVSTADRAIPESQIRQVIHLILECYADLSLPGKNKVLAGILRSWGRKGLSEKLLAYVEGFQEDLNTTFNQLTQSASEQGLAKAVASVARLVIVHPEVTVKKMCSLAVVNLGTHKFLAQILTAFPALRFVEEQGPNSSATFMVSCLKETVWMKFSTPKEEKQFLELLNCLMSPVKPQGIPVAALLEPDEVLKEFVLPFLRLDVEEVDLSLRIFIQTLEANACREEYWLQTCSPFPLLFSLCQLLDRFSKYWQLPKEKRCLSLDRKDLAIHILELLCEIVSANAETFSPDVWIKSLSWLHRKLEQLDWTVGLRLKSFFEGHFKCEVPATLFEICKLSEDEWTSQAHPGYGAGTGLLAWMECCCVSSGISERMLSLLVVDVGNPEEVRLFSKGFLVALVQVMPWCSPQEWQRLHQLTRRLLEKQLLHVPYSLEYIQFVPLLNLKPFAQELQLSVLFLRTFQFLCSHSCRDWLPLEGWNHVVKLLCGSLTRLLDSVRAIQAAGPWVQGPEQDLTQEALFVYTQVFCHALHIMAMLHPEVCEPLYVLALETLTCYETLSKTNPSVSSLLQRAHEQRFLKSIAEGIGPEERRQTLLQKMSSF

Target	probe-labelled cysteine peptide fold change (10 µM)	probe-labelled cysteine peptide fold change (50 µM)
HADHA_P40939_97+110_PGCFIAGADINMLAACK (UniProt P40939)	-0.0879	0.186
GAPDH_P04406_247_VPTANVSVVDLTCRLEK (UniProt P04406)	-0.778	-0.389
GCN1_Q92616_2136_LGTPDEQLEMANCQAVILSVEDDTGHR (UniProt Q92616)	0.097	-0.0335
GCLC_P48506_295_GYVSDIDCR (UniProt P48506)	0.0316	0.199
HDGF_P51858_108_KSCVEEPEPEPEAAEGDGDKK (UniProt P51858)	-0.541	-0.677
H2AFY_O75367_276_FVIHCNSPVWGADKCEELLEK (UniProt O75367)	-0.321	-0.0894
HMGCL_P35914_141_NINCSIEESFQR (UniProt P35914)	0.0699	0.161
GSTCD_Q8NEC7_571_EHMILCR (UniProt Q8NEC7)	0.0436	0.126
HARS_P12081_379_KVPCVGLSIGVER (UniProt P12081)	-0.0416	-0.0375
GCLM_P48507_72_EFPDVLECTVSHAVEK (UniProt P48507)	0.0379	0.0286
GART_P22102_93_SAGVQCFGPTAEAAQLESSK (UniProt P22102)	0.0151	-0.0827
GALNT1_Q10472_482_TDDLCLDVSK (UniProt Q10472)	0.0604	0.00641
GART_P22102_941_GSNAHEQALETGVTVTGCTVHFVAEDVDAGQIILQEAVPVKR (UniProt P22102)	-0.0918	0.156
GPT2_Q8TD30_281_CIEDVIHFAWEEK (UniProt Q8TD30)	0.213	0.0432
HSPA2_P54652_191_GCAGGEK (UniProt P54652)	-0.0761	-0.123
HSPBP1_Q9NZL4_269_GTLCSMGMVQQLVALVR (UniProt Q9NZL4)	0.0217	0.156
GTF2B_Q00403_37_AGDMICPECGLVVGDR (UniProt Q00403)	0.000693	0.073
GSDMD_P57764_268_CLHNFLTDGVPAEGAFTEDFQGLRAEVETISK (UniProt P57764)	0.377	0.487
HPCAL1_P37235_185_LLQCDPSSASQF<|>HPCA_P84074_185_LLQCDPSSASQF (UniProt P84074+P37235)	0.00885	-0.0604
HSPA14_Q0VDF9_394_ENLLVEDSLMIECSAR (UniProt Q0VDF9)	-0.368	-0.17

Target	probe-labelled cysteine peptide fold change (10 µM)	probe-labelled cysteine peptide fold change (50 µM)
HADH_Q16836_211_ALGKHPVSCK (UniProt Q16836)	-0.647	-0.601
HNRNPA3_P51991_64_WGTLTDCVVMRDPQTKR (UniProt P51991)	-0.717	-0.524
GPATCH8_Q9UKJ3_795_HKGELPPSSCQR (UniProt Q9UKJ3)	-0.186	-0.0452
GTPBP1_O00178_515_YQAMVHCGSIR (UniProt O00178)	-0.0472	0.0726
GTF3C3_Q9Y5Q9_810_GPCQESFYNLGR (UniProt Q9Y5Q9)	0.136	0.284
GAPVD1_Q14C86_293_TLSCVDRLEVGEVR (UniProt Q14C86)	0.185	0.128
GDI2_P50395_302_VICILSHPIK (UniProt P50395)	-0.0268	-0.00641
HNRNPM_P52272_676_DKFNECGHVLYADIK (UniProt P52272)	-0.633	-0.474
GNAI2_P04899_287_ITHSPLTICFPEYTGANKYDEAASYIQSK (UniProt P04899)	-0.134	-0.103
HADHA_P40939_349_ALMGLYHGQVLCKK (UniProt P40939)	-0.452	-0.365
HSPA4_P34932_213_NVVFVDMGHSAYQVSVCAFNR (UniProt P34932)	0.1	0.0909
GEMIN4_P57678_210_LRSDPDACPTMPLLAMLLR (UniProt P57678)	-0.252	-0.0506
GNAQ_P50148_144_SLWNDPGIQECYDR (UniProt P50148)	-0.0686	-0.0854
HAT1_O14929_168_ADMTCR (UniProt O14929)	0.0223	0.0285
HNRNPAB_Q99729_224_KFHTVSGSKCEIK (UniProt Q99729)	-0.654	-0.0882
HK2_P52789_133_GSGTQLFDHIAECLANFMDK (UniProt P52789)	0.165	-0.083
GMPS_P49915_456_VICAEEPYICK (UniProt P49915)	0.0291	0.0222
GATM_P50440_131_KAVAEIEEMCNILK (UniProt P50440)	-0.271	-0.2
HGD_Q93099_180_MLVQPNEICVIQR (UniProt Q93099)	0.479	0.382
